# Screening results deposited in PubChem by National Center for Advancing Translational Sciences (NCATS).
# Shown are actives, neighbours in structure and some others; about 7.4% of the full set was active somewhere.
# NIH3T3 tox: cytotoxic compounds in NIH 3T3 cells; actives 4.3% (n = 94,000); NIH 3T3 viability, CellTiter-Glo ATP luminescence, 48-72 h; Potency, µM (top dose mostly 96.7 µM), for the others: at the highest dose activity change, negative = cytotoxicity, usual class: inhibitors; further: nearly all actives have a fitted effect of over 55% in size
#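 Viability of NIH 3T3 cells after 48 or 72 hr compound treatment at 37 °C was assessed by CellTiter-Glo, with luminescence imaged following a 10 min room-temperature step.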
# hNpr1 antagonist: human Npr1 receptor antagonism; P16066; HEK293 hNpr1 GloSensor cGMP, ANP-stimulated luminescence; Potency, µM (titrated, usually from 46.3 µM), inactives show top-dose activity change, negative = inhibition, most hits filed as inhibitors; actives 1.6% (n = 76,000); calls by dose curve; further: nearly all actives have a fitted effect of over 60% in size
#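 Compound pre-incubated 30 min at room temperature on GloSensor-loaded HEK293 cells stably carrying hNpr1 and the pGS-40F cGMP biosensor. Stimulation uses hNppA at 0.1 nM final; luminescence is taken at baseline and 20 min post-agonist.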
# Luciferase inh: blocks purified firefly luciferase enzyme activity | purified P. pyralis luciferase, luminescence, biochemical | Potency, µM (series often up to 115 µM), actives largely listed as inhibitors | actives 2.5% (n = 76,000) | AID 1347043; further: nearly all actives have a fitted effect of over 65% in size
# Target sequence (P08659 whole entry, looked up): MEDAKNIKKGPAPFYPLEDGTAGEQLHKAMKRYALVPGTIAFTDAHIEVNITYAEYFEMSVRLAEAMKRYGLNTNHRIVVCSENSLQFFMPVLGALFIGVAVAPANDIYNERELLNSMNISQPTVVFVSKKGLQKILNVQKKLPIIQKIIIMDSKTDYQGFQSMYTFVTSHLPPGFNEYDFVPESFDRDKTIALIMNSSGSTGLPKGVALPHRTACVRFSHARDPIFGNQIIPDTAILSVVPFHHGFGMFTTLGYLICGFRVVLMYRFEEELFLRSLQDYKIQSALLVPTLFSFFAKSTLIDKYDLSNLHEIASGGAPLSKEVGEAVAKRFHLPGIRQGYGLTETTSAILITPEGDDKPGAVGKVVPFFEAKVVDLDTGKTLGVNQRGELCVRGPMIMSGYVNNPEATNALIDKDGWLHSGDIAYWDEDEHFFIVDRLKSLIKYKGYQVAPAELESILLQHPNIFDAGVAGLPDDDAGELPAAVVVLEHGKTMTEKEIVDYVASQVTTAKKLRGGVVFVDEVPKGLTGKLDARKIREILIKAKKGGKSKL
#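 Purified 10nM P. pyralis luciferase with 10uM D-luciferin and 10uM ATP in 50mM Tris acetate pH 7.5, 10mM Mg acetate, 0.01% Tween-20, 0.05% BSA. qHTS titration; luminescence read by CCD imager.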
# SNCA viab count: cell viability loss counter-screen; actives 0.12% (n = 150,000); AID 1671193; HEK-293-SNCA-luc viability, GF-AFC fluorescence, 24 h; Potency, µM (doses to about 57.1 µM), inactives show at the highest dose activity change, negative = cytotoxicity, usual class: cytotoxic;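 further: 0% = DMSO-treated cells and -100% = medium-only wells without cells; nearly all actives have a fitted effect of over 30% in size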
#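 HEK-293-SNCA-luc cells (1500/well) plated 24 h, then exposed 24 h to a dilution series; GF-AFC added 30 min at 37C, fluorescence 405/540 nm; normalised to medium-only and DMSO wells, Hill fit.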
# HEK293 tox: kills HEK 293 cells. HEK 293 viability, ATP luminescence (CellTiter-Glo), 48-72 h. Potency, µM (titrated, usually from 115 µM), without a hit: top-dose activity change, negative = cytotoxicity, usual class: inhibitors. actives 6.6% (n = 94,000). AID 1345083; further: nearly all actives have a fitted effect of over 60% in size
#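 qHTS cytotoxicity; HEK 293, 250 cells/well; compound pinned; 48 or 72 hr, 37 degree Celsius, 5% CO2, 95% humidity; CellTiter-Glo, 10 min RT; luminescence (ATP).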
# SNCA expr inh: inhibitors of alpha-synuclein (SNCA) gene expression; HEK-293 SNCA-luciferase knock-in, luminescence, 24 h; Potency, µM (titrated, usually from 57.2 µM), for the others: top-dose activity change, negative = inhibition, most hits filed as inhibitors; actives 0.17% (n = 140,000); AID 1671194;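 further: plate controls were DMSO cells for no effect and cell-free wells for full effect; nearly all actives have a fitted effect of over 45% in size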
# Active calls of the source: *; i = inactive; ? = inconclusive; . = no result given; [ ] = dose if it differs, or a comment. Unless noted, the call rests on the fitted dose curve; in most records, active means well fitted curve in the direction sought with a large enough effect; inconclusive means small, poorly fitted or top-dose-only effect, or another doubt; inactive means no such curve, though single readings can be large; an effect the other way counts as inactive or inconclusive. Unless noted, on the % scale 0 is the no-effect control and ±100 the full control effect; potency means the concentration at half of the fitted maximal effect.
SMILES,NIH3T3 tox,hNpr1 antagonist,Luciferase inh,SNCA viab count,HEK293 tox,SNCA expr inh
CC(=O)NC1(C)CCN(Cc2ccc(-c3ccc4ccccc4c3)cc2)C1 (stereo not given),25.1µM*,15.8µM*,?,-10.2%[87.6 µM],28.2µM*,?
Cc1ccccc1C(=O)N1CCN(CCCn2nc3n(c2=O)CCCC3)CC1,-19.5%,.,.,.,-11.5%,.
COc1cccc(-c2nccc3c(=O)cc(N4CCOCC4)oc23)c1,20µM*,8.7%[70.6 µM],i,-7.0%[87.6 µM],?,39.8%[87.6 µM]
C[C@H](NC(=O)C[C@@H]1c2nc(NC(=O)c3ccc(F)cc3)sc2C[C@@H]2[C@](C)(CO)[C@H](O)CC[C@]21C)c1ccccc1,?,-8.9%,i,?,31.6µM*,?
COc1cccc(-c2noc(-c3ccc(-c4ccc(O)cc4)nc3)n2)c1OC,44.7µM*,-1.2%,?,4.6%,?,-6.5%
CCN(CCOc1ccc(C)cc1)C(=O)c1c(O)cccc1O,?,-20.8%,i,-10.1%,?,4.6%
CCC(CC)C(=O)NC1CCN(c2cnn(Cc3ccccc3)c(=O)c2)CC1,-18.2%,-2.8%,i,-3.3%,-14.3%,10.2%
COc1ccc2cc(C(=O)N3CCC(Cc4ccc(C(=O)NC5CC5)cc4)CC3)[nH]c2c1,28.2µM*,?,i,-2.4%,35.5µM*,-7.0%
COc1ccccc1-c1[nH]nc2ncc(C(=O)N3CCNC(=O)C3)nc12,?,3.0%[70.6 µM],i,2.3%[87.6 µM],-15.2%[172 µM],-15.3%[87.6 µM]
Cc1cc(C)cc(-c2ccc(CN3CCCC3C(=O)NC3CC3)cc2)c1 (stereo not given),?,.,.,-6.1%,50.1µM*,?
O=C1[C@H]2CN(Cc3ccc(Cl)cc3)C[C@H]2C(=O)N1CCN1CCc2ccccc2C1,?,-25.2%,i,?,?,?
O=C(c1cccc(F)c1)N1CC[C@H]2COC(=O)N2c2cc(F)ccc2C1,-0.9%[174 µM],7.4%[70.6 µM],i,4.2%[87.6 µM],-2.4%[172 µM],-14.2%[87.6 µM]
COc1ccc(-c2cc(C(=O)NCC[S+](C)(=O)[O-])c3c(c2)N(C)CCO3)cn1,?,-2.1%[70.6 µM],i,-8.2%[87.6 µM],?,-3.5%[87.6 µM]
C#CCNC(=O)C1CCCN1c1nc2ncccc2o1 (stereo not given),-16.2%[138 µM],7.2%[70.6 µM],i,6.1%[87.6 µM],-2.4%[172 µM],-24.4%[87.6 µM]
COc1ccc(NC(=O)CCC2CCCN(C(=O)c3ccccc3SC)C2)cc1Cl (stereo not given),?,12.6µM*,?,-21.6%,?,-4.7%
COc1ccc(CCNC(=O)c2c(C)noc2-c2ccc(OC(F)(F)F)cc2)cc1,-16.3%,-2.0%,i,2.4%,50.1µM*,-9.1%
CC(=O)N1CCC2(CC1)CCN(c1ncccc1C#N)CC2CO (stereo not given),-3.1%,5.7%,i,-0.5%,-2.4%,4.9%
CC1=C[C@@H](CN)[C@H](C(C)C)C[C@H]1Cc1nc2ccc(Cl)cc2[nH]1,44.7µM*,-12.2%[70.6 µM],i,?,50.1µM*,-19.9%[87.6 µM]
COc1ccc(-c2cnc(NC(=O)Cc3ccccc3)c3c2CCO3)cn1,?,-4.3%[70.6 µM],i,6.1%[87.6 µM],-23.6%[172 µM],82.9%[87.6 µM]
CCOCCOC1CCN(C(=O)c2ccc3[nH]ccc3c2)CC1,i,0.0%,?,9.3%[12.5 µM],4.0%,77.5%
Fc1cccc(Cc2noc(-c3nc(-c4ccccc4)no3)n2)c1,-15.1%,-2.2%,i,10.8%,?,60.1%
Cn1nc2n(c1=O)CCN(C(=O)c1ccncn1)CC2,i,3.5%,i,-11.3%,2.1%,-0.1%
CN1c2cc(C(=O)NCCc3ccccc3)ccc2C(=O)N2CCCCC21 (stereo not given),-20.2%,0.0%,i,19.2%[12.5 µM],?,63.7%
COc1ccc2c(c1)OCC(C(=O)NCCNc1cc(C)ccn1)C2 (stereo not given),79.4µM*,1.7%,i,9.6%,-14.9%,-18.6%
Cc1cccc(NC(=O)Nc2ccc(C)c(C)c2)n1,.,.,.,-7.6%,.,116.6%
SMILES,NIH3T3 tox,hNpr1 antagonist,Luciferase inh,SNCA viab count,HEK293 tox,SNCA expr inh
CN(Cc1ccc(F)cc1)c1ccc2ncc(Nc3cccc(O)c3)n2n1,?,?,i,14.0%[87.6 µM],63.1µM*,?
Fc1ccc(-c2ccc3ncc(Nc4ccc(Cl)cn4)n3n2)cc1,100µM*,-23.2%[70.6 µM],i,-0.5%[87.6 µM],100µM*,?
CC(C)(C)c1ccc(C(=O)N2CCOCC(O)(CN3CCCC3)C2)cc1 (stereo not given),-23.6%,2.1%,i,2.3%,?,-14.0%
CCNC(=O)N1CCCCCC1CN1CCOCC1 (stereo not given),-13.7%,-0.6%,i,-1.5%,-3.4%,-12.9%
O=C(c1ccc(F)cc1)N1C[C@@H]2C[C@H](C1)c1c(NS(=O)(=O)c3cccc(F)c3)ccc(=O)n1C2,i,2.1%,i,-13.1%,-8.9%,?
O=C(CC1CCCN(c2cnn(CC3CC3)c(=O)c2)C1)NCc1ccccc1 (stereo not given),35.5µM*,-9.7%,i,-20.8%,?,?
CC1(C(=O)NCc2ccncc2)CCc2cnc(NCc3ccccc3)nc21 (stereo not given),44.7µM*,4.9%[70.6 µM],i,-8.4%[87.6 µM],-28.4%[172 µM],-23.0%[87.6 µM]
Cc1noc(C)c1-c1cc2c(cc(C)n2C)c(NCc2ccncc2)n1,?,4.6%[70.6 µM],i,-14.7%[87.6 µM],?,34.9%[87.6 µM]
Cc1nc2c(-c3ccccc3)c(C)nn2c(C)c1CCC(=O)NCc1cccc(Cl)c1,.,.,.,2.6%,.,13.3%
COc1cccc([S+](=O)([O-])N2CCC(N3CCOC3=O)CC2)c1,2.8%,.,.,-6.7%,i,16.5%
CC1=C[C@@H](CNC(=O)C(C)(C)C)[C@H](C(C)C)C[C@H]1CC(=O)N1CCN(c2ccccn2)CC1,-25.5%,5.2%,i,-26.6%,?,-13.9%
Cc1ccc(CNC(=O)c2ccc3c(c2)CN(Cc2cccc(F)c2F)CCO3)cc1,?,-2.9%,i,-3.1%,79.4µM*,?
C=CCN(C)C(=O)[C@@H]1Cc2cn(Cc3nccn3C)c3cccc(c23)[C@H](CC(C)C)N1,?,3.6%[70.6 µM],i,-4.9%[87.6 µM],100µM*,-14.3%[87.6 µM]
COc1cccc(-c2ccc(C(=O)N3CCC(NC(=O)Cc4cccc(Cl)c4)CC3)cc2)c1,?,.,.,-3.0%,25.1µM*,-14.6%
Cc1cccc(N(C)C(=O)Cn2c(-c3cccc(Cl)c3)nc(C)c(CCO)c2=O)c1,?,-9.3%,i,-18.1%,35.5µM*,-18.9%
